Some test systems named below: NCI-H23 lung; NCI-H226 lung; NCI-H322M lung; HOP-62 NSCLC; NCI-H460 lung; HOP-92 NSCLC; NCI-H522 lung; A549/ATCC NSCLC; 786-0 renal; COLO 205 colon; DU-145 prostate; K-562 leukemia; MDA-MB-231 breast; RXF 393 renal; SF-268 CNS; SF-295 CNS; SF-539 CNS; UACC-257 melanoma; M14 melanoma.
Assay in all cases: NCI-60 one-dose screen, 48 h (100 = growth as untreated, 0 = no growth, -100 = all killed)
What all share (details): 10 µM

The structures appear in SMILES notation. Compounds without any hit were thinned out: in the full panel of roughly 83,000, 20% have a hit.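 Percent growth is the endpoint: 0 to 100 indicates growth inhibition (40 means 60% inhibition), 0 means no net growth, and negative values indicate cell death.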 A number with no mark means an inactive call. Activity calls are given as the source filed them. How the source made its calls: active means growth percent below 10; inactive means the rest.

Experimental findings from PubChem BioAssay (NCI) are described below.

As for `O=C(CCc1ccccc1)N1CCN(C(=O)CCc2ccccc2)CC1`, the growth in the assay with NCI-H23 lung is 101%; in the assay on NCI-H226 lung, 99.3%; in the assay with NCI-H322M lung, 95.2%; in the assay with HOP-62 NSCLC, 105%; with NCI-H460 lung it was 114%; with HOP-92 NSCLC, 84.1%. For the same molecule, the growth in the assay with NCI-H522 lung is 98.3%; in the assay with A549/ATCC NSCLC, 99.9%; with 786-0 renal, 94.6%; in the assay on COLO 205 colon, 102%; in the assay on DU-145 prostate, 140%; with K-562 leukemia, 108%. Moreover, the growth was 90.8% in the assay with MDA-MB-231 breast; 109% in the assay with RXF 393 renal; 117% in the assay with SF-268 CNS; 111% with SF-295 CNS; 104% in the assay on SF-539 CNS; 92.6% in the assay with UACC-257 melanoma. The growth with M14 melanoma is 95.9%.

For the molecule `CCCCCN(CCCCC)C(C)C(O)c1ccc2cc(Cl)c3ccccc3c2c1` (configuration not stated), the growth in the assay with NCI-H23 lung is 84.9%; in the assay with NCI-H226 lung, 86.2%; in the assay on NCI-H322M lung, 103%; in the assay on HOP-62 NSCLC, 92.1%; with NCI-H460 lung, 80.5%; with HOP-92 NSCLC, 55.9%. Further, the growth with NCI-H522 lung was 90%; in the assay with A549/ATCC NSCLC, 102%; with 786-0 renal it was 98.5%; in the assay on COLO 205 colon it was 83.9%; in the assay with DU-145 prostate it was 109%; in the assay with K-562 leukemia, 81.4%. Besides, the growth with MDA-MB-231 breast was 92.7%; in the assay with RXF 393 renal it was 97.5%; in the assay on SF-268 CNS, 102%; in the assay on SF-295 CNS it was 82.7%; in the assay on SF-539 CNS, 104%; with UACC-257 melanoma it was 97.7%. Also, in the assay with M14 melanoma, the growth was 93.1%.

For `O=[N+]([O-])c1ccc2c(c1)Cc1cc(I)ccc1-2`, the growth in the assay on NCI-H23 lung is 99.4%; in the assay with NCI-H226 lung, 97.7%; in the assay on NCI-H322M lung it was 104%; in the assay with HOP-62 NSCLC, 113%; in the assay with NCI-H460 lung it was 98.4%; in the assay with HOP-92 NSCLC it was 89.4%. Further, the growth is 95.7% in the assay on NCI-H522 lung; 94.7% in the assay with A549/ATCC NSCLC; 90% with 786-0 renal; 108% with COLO 205 colon; 116% in the assay on DU-145 prostate; 95.6% in the assay on K-562 leukemia. Besides, the growth is 102% with MDA-MB-231 breast; 101% in the assay on RXF 393 renal; 103% with SF-268 CNS; 82.5% with SF-295 CNS; 116% with SF-539 CNS; 108% in the assay on UACC-257 melanoma. Moreover, in the assay with M14 melanoma, the growth was 101%.

As to `O=C(NNC(=O)c1ccncc1)Nc1ccc([N+](=O)[O-])cc1`, the growth in the assay on NCI-H23 lung was 94.7%; with NCI-H226 lung it was 115%; in the assay with NCI-H322M lung, 105%; in the assay with HOP-62 NSCLC, 97%; in the assay with NCI-H460 lung, 105%; in the assay on HOP-92 NSCLC, 103%. For the same molecule, the growth in the assay on NCI-H522 lung is 88.5%; in the assay with A549/ATCC NSCLC it was 106%; in the assay with 786-0 renal, 107%; with COLO 205 colon it was 112%; in the assay with DU-145 prostate, 105%; with K-562 leukemia, 75.8%. For the same molecule, the growth with MDA-MB-231 breast is 109%; in the assay on RXF 393 renal, 124%; in the assay with SF-268 CNS, 106%; in the assay on SF-295 CNS, 99.1%; in the assay with SF-539 CNS, 94%; with UACC-257 melanoma, 116%. Further, the growth in the assay with M14 melanoma is 116%.

Regarding `C=CCn1ccc(=O)nc1SC`, the growth in the assay with NCI-H23 lung is 107%; with NCI-H226 lung, 112%; in the assay on NCI-H322M lung, 111%; in the assay on HOP-62 NSCLC, 97.1%; in the assay on NCI-H460 lung it was 104%; in the assay with HOP-92 NSCLC, 97.3%. Further, the growth in the assay on NCI-H522 lung is 100%; in the assay on A549/ATCC NSCLC, 111%; in the assay on 786-0 renal it was 101%; with COLO 205 colon, 106%; with DU-145 prostate, 117%; in the assay on K-562 leukemia, 103%. In addition, the growth in the assay on MDA-MB-231 breast was 109%; in the assay with RXF 393 renal, 129%; with SF-268 CNS, 108%; in the assay with SF-295 CNS, 107%; in the assay with SF-539 CNS, 105%; in the assay on UACC-257 melanoma, 102%. For the same molecule, the growth with M14 melanoma was 104%.

`Nc1nc(SCC#CCCl)c2[nH]cnc2n1`: the growth is 66.2% in the assay with NCI-H23 lung; 65.1% with NCI-H226 lung; 62.7% in the assay with NCI-H322M lung; 94.2% with HOP-62 NSCLC; 29% with NCI-H460 lung; 39.9% in the assay with HOP-92 NSCLC. In addition, the growth is 20.1% in the assay with NCI-H522 lung; 54.5% in the assay with A549/ATCC NSCLC; 41.5% with 786-0 renal; 47.7% in the assay on COLO 205 colon; 56.5% with DU-145 prostate; 38.2% with K-562 leukemia. Moreover, the growth in the assay on MDA-MB-231 breast was 65.6%; in the assay with RXF 393 renal it was 46.7%; in the assay with SF-268 CNS, 52.8%; with SF-295 CNS, 60.2%; with SF-539 CNS, 50.4%; in the assay with UACC-257 melanoma it was 50%. Moreover, the growth in the assay on M14 melanoma was 54.2%.

As to `C=CCNCCCN1C(=O)c2ccc3c4c(ccc(c24)C1=O)C(=O)N(CCCNCC=C)C3=O`, the growth in the assay with NCI-H23 lung is -55.6% (active); with NCI-H226 lung, -30.8% (active); with NCI-H322M lung, -48.3% (active); in the assay with HOP-62 NSCLC it was -53% (active); in the assay on NCI-H460 lung, -56.7% (active); in the assay on HOP-92 NSCLC, -21.6% (active). Moreover, the growth in the assay with NCI-H522 lung is -77.3% (active); in the assay on A549/ATCC NSCLC, -73.6% (active); in the assay with 786-0 renal it was -31% (active); in the assay on COLO 205 colon, -86.8% (active); with DU-145 prostate it was -94.8% (active); in the assay on K-562 leukemia it was 0.431% (active). Also, the growth in the assay on MDA-MB-231 breast is 1.35% (active); in the assay on RXF 393 renal, -94.1% (active); with SF-268 CNS it was -22.1% (active); in the assay with SF-295 CNS, -76.9% (active); in the assay with SF-539 CNS, -88.7% (active); in the assay with UACC-257 melanoma it was -84% (active). For the same molecule, the growth with M14 melanoma is -84.8% (active).

`O=CNc1c(Cl)cc2c(c1Cl)Cc1cc([N+](=O)[O-])ccc1-2`: the growth is 58.3% in the assay with NCI-H23 lung; 90.1% with NCI-H226 lung; 78% in the assay on NCI-H322M lung; 67.6% with HOP-62 NSCLC; 31.4% in the assay on NCI-H460 lung; 60.6% with HOP-92 NSCLC. Moreover, the growth was 44.7% with NCI-H522 lung; 38.4% in the assay with A549/ATCC NSCLC; 109% in the assay with 786-0 renal; 34.4% with COLO 205 colon; 79.1% in the assay on DU-145 prostate; 16.4% in the assay on K-562 leukemia. The growth in the assay with MDA-MB-231 breast was 63.6%; with RXF 393 renal, 96.9%; with SF-268 CNS it was 78.8%; in the assay with SF-295 CNS, 77.3%; in the assay with SF-539 CNS it was 67.9%; in the assay with UACC-257 melanoma, 72.6%. Besides, the growth in the assay on M14 melanoma was 28.7%.
